# Bioassay records: PubChem BioAssay, National Center for Advancing Translational Sciences (NCATS)
# HT1080 IDH1KD tx = qHTS for induction of synthetic lethality in tumor cells producing 2HG: qHTS for the HT-1080-IDH1KD cell line; hit rate 2% among 360,000; HT-1080 IDH1 knockdown viability, ATP luminescence, 48 h; AID 686971, 2013; Potency, µM (highest dose often 46.1 µM), without a hit: at the highest dose activity, negative = toxicity, actives largely listed as cytotoxic;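 note: potency is the fitted concentration of half-maximal effect; 0% = DMSO wells and -100% = cell-free medium wells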
#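 HT-1080-IDH1KD cells (IDH1 knocked down), 750/well in RPMI with 5% FBS, treated with compound 48 h at 37 degrees C. Viability by CellTiter-Glo luminescence, normalised to DMSO and no-cell wells; concentration-response curves classed.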
# HT1080NT lethal = qHTS for induction of synthetic lethality in tumor cells producing 2HG: qHTS for the HT-1080-NT fibrosarcoma cell line; HT-1080-NT fibrosarcoma viability, CellTiter-Glo ATP luminescence, 48 h; Potency, µM (doses to about 46.1 µM), inactives show top-dose activity, negative = less viability, usual class: cytotoxic; hit rate 1.6% among 360,000; AID 686970, 2013;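 note: NT is the 2HG producing partner of a matched IDH1 knockdown line; potency is the fitted concentration of half-maximal effect; 0% = DMSO-treated cells and -100% = media-only wells without cells; nearly all actives have a fitted effect of over 55% in size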
#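 Viability by CellTiter-Glo luminescence after 48 h compound exposure at 37C of HT-1080-NT cells (750/well, RPMI, 5% FBS). % activity scaled between DMSO wells and medium-only wells, then curve-fitted and categorized by curve class.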
# ELG1 repair inh = qHTS screen for small molecules that inhibit ELG1-dependent DNA repair in human embryonic kidney (HEK293T) cells expressing luciferase-tagged ELG1. Potency, µM (series often up to 46.1 µM), for the others: top-dose activity change, negative = inhibition, actives largely listed as inhibitors. hit rate 2.3% among 330,000. HEK293T ELG1-luciferase reporter, luminescence, 16 h; DNA damage induced by 5-fluorouridine; note: potency is the fitted concentration of half-maximal effect; nearly all actives have a fitted effect of over 55% in size
#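 Quantitative HTS, concentration-response format. 2,000 cells/well co-treated with 5-fluorouridine and compound, 16 hr in 5% CO2 at 37 °C; ONE-Glo luminescence read after 30 min.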
# TDP1 cell noCPT = qHTS for Inhibitors of human tyrosyl-DNA phosphodiesterase 1 (TDP1): qHTS in cells in absence of CPT; DT40 Tdp1-/- hTDP1 cells, no CPT, ATP luminescence, 48 h; Potency, µM (doses to about 46.2 µM), for inactives: at the highest dose activity change, negative = growth inhibition, usual class: inhibitors; hit rate 15% among 420,000; note: potency is the fitted concentration of half-maximal effect; nearly all actives have a fitted effect of over 55% in size
#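 Luminescent ATP content (CellTiter-Glo) served as the growth readout. Knockout chicken DT40 cells expressing human TDP1 were exposed to compounds without camptothecin for a minimum 48 hr at 37 °C.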
# DT40 TDP1 CPT = qHTS for Inhibitors of human tyrosyl-DNA phosphodiesterase 1 (TDP1): qHTS in cells in presence of CPT; chicken DT40 Tdp1-/-;hTDP1 cells + 20 nM CPT, ATP luminescence, 48 h; Potency, µM (doses to about 46.2 µM), inactives show top-dose activity change, negative = growth inhibition, most hits filed as inhibitors; hit rate 12% among 420,000; note: potency is the fitted concentration of half-maximal effect; nearly all actives have a fitted effect of over 55% in size
#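 Chicken DT40 Tdp1-/- cells complemented with human TDP1, 400 cells/well, exposed to compounds plus 20 nM camptothecin for at least 48 h at 37 C; viability read as ATP content by CellTiter-Glo luminescence.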
# IL-1B inflam inh = qHTS for Inhibitors of Inflammasome Signaling: IL-1-beta AlphaLISA Primary Screen; hit rate 4.7% among 360,000; THP-1 LPS/ATP IL-1B secretion, AlphaLISA, 16 h; stronger effect = lower value; activity change, % at 57.5 µM; in the data active = activity change below about -50%; inconclusive = mostly about -30% to -49%
#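 Secreted IL-1B measured by AlphaLISA bead assay after 16 h compound exposure of THP-1 cells; compounds (final up to 57.5 uM) added 1 h before LPS (250 ng/mL) and ATP (1.25 mM) stimulation; lower signal means less secretion.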
# The depositor's hits bear a star; i = inactive; ? = inconclusive; . = no result shown; ! = not active in a repeat; [ ] = another dose, or the depositor's remark. In the library only some 19% were active in any assay of this set; here they are far more common. Unless noted, calls come from the whole dose curve; as a rule, active = well fitted curve in the direction sought with a large enough effect; inconclusive = small, poorly fitted or top-dose-only effect, or another doubt; inactive = no such curve, though single readings can be large; an effect the other way counts as inactive or inconclusive. Unless noted, % is set by controls: 0 for no effect and ±100 for the full control effect.
SMILES,HT1080 IDH1KD tx,HT1080NT lethal,ELG1 repair inh,TDP1 cell noCPT,DT40 TDP1 CPT,IL-1B inflam inh
O=C1NCC(c2ccccc2)C1C(=O)N/N=C\c1ccc(-c2ccc(Cl)c(Cl)c2)o1 (stereo unspecified),?,?,?,?,?,-61*
CC(=O)NNS(=O)(=O)c1scc(S(=O)(=O)c2ccc(Cl)cc2)c1C,0%,-2%,12%,3%,-1%,2
COc1ccc([C@H]2CC(=O)C[C@@H](CCn3nnc4ccccc43)O2)cc1,4%,3%,.,-28%,-1%,19
CCc1cc(=O)oc2cc(C)cc(OCC(=O)NCc3ccncc3)c12,1%,-7%,13%,9%,4%,0
O=C(Nc1ccc([N+](=O)[O-])cc1Cl)c1cc(Br)ccc1O,.,.,.,0.45µM*,0.79µM*,.
CCCCCCCCCCCCCCCC(=O)OC[C@@H](NC(=O)C(Cl)Cl)[C@H](O)c1ccc([N+](=O)[O-])cc1,.,.,.,5%,-2%,.
Cc1ccc2nc3n(c(=O)c2c1)-c1ncccc1C(=O)NC3Cc1ccc(O)cc1 (stereo unspecified),-8%,-7%,.,-28%,-2%,-8
O=C1C(c2[nH]c3ccc(S(=O)(=O)O)cc3c2O)=Nc2ccc(S(=O)(=O)O)cc21,.,.,.,-17%,-19%,.
C[C@H]1CCC(=O)N(CCSc2ccc(Br)cc2)CC1,15%,10%,?,18µM*,16µM*,-2
COC(=O)c1cccc(NS(=O)(=O)c2cccs2)c1C,-2%,-1%,.,-15%,-14%,-6
Oc1oc(-c2ccccc2)nc1C=Nc1cccc2ccccc12,-16%,?,-3%,16µM*,?,13
CCOC(=O)C1CCN(C(=O)Cn2ncc3c4ccccc4n(Cc4ccccc4F)c3c2=O)CC1,.,.,.,4.6µM*,3.3µM*,.
CCC(C)NC(C(=O)Nc1ccc(Cl)c([N+](=O)[O-])c1)c1ccccc1 (stereo unspecified),2%,-6%,4%,16µM*,?,-18
CC(C)C(=O)N1CCN(c2ccccc2NC(=O)COc2ccc(C3CCCCC3)cc2)CC1,?,?,21µM*,?,?,?
CCc1cc2c(=O)c(-c3nc4ccccc4n3C)c(C)oc2c(CN2CCN(CCO)CC2)c1O,-4%,?,12%,?,16µM*,-4
COc1cccc(C(=O)OCC(=O)c2c(N)n(C)c(=O)n(C)c2=O)c1,8%,5%,45%,4%,5%,-26
CCC(=O)N1CCC1(C)C(=O)Nc1cccc2c1CCCC2 (stereo unspecified),-1%,26%,.,-9%,-18%,12
O=C(CSc1ccccn1)NC1CCCc2c1cnn2-c1ccccc1F (stereo unspecified),-5%,-4%,.,16µM*,-26%,24
Cc1ccc2c(c1)C(c1ccccc1)N(C(=O)COc1ccc(Cl)cc1Cl)CC(=O)N2 (stereo unspecified),.,.,.,21µM*,21µM*,.
CCc1nnc(NC(=O)CCC(=O)N2CCN(c3cccc(Cl)c3)CC2)s1,-10%,-13%,5%,-14%,-14%,23
COc1ccc(C(=O)O/N=C(\N)Cc2ccc([N+](=O)[O-])cc2)c(OC)c1,18µM*,?,?,1.8µM*,1.3µM*,-11
O=C(CSc1nccc(=O)[nH]1)NN(c1ccccc1)c1ccccc1,2%,3%,28%,2%,-9%,16
C=CCN=c1scc(-c2ccc(F)cc2)n1/N=C/c1ccccn1,?,-1%,?,2.6µM*,2.6µM*,?
Brc1ccc2[nH]c3c(c2c1)CCC3,-21%,-13%,?,-12%,-5%,-21
Cc1ccc(C)c(-n2c(-c3ccncc3)n[nH]c2=S)c1,20%,14%,-2%,-2%,3%,17
SMILES,HT1080 IDH1KD tx,HT1080NT lethal,ELG1 repair inh,TDP1 cell noCPT,DT40 TDP1 CPT,IL-1B inflam inh
CN(c1ccccc1)S(=O)(=O)c1cccc(NC(=O)C2=NNC(=O)CC2)c1,-11%,?,16µM*,?,?,17
CC1CCCN(C(=O)CSc2c3c(nc4cc(Cl)ccc24)CCCC3)C1 (stereo unspecified),.,.,.,12µM*,21µM*,.
CCC1CN(C(=O)N2CCC(C(=O)NCCC3=CCCCC3)CC2)c2cc(C)ccc2O1 (stereo unspecified),.,.,.,15µM*,15µM*,.
COc1ccc(-c2ccccc2[C@H]2[C@@H]3C=CC[C@@H](C)[C@@H]3C(=O)N2Cc2ccccc2)cc1,?,?,?,10µM*,13µM*,-10
CCOc1ccc(NC(=O)c2oc3ccccc3c2NC(=O)c2cc(C)cc(C)c2)cc1,.,.,.,?,-9%,.
COc1ccc(C(=O)N=c2sc3cc(Cl)ccc3n2C)cc1,.,.,.,2%,7%,.
O=C(NCc1cccs1)C1CCCN1C(=O)Nc1ccccc1Cl (stereo unspecified),16%,6%,10%,23µM*,6%,1
COc1ccc(/C=N/NC(=O)c2ccoc2C)cc1O,-9%,-5%,?,-7%,4%,-24
O=C(NNC(=O)c1cccnc1SCc1cccc([N+](=O)[O-])c1)c1cccnc1,-11%,-3%,?,?,0%,25
CCc1ccc(-n2nc(C)c3c(C)cc(=O)n(Cc4nc(-c5ccccc5)oc4C)c32)cc1,.,.,.,19%,?,.
C/C(CC(=O)NCc1ccccc1Cl)=N/NC(=O)c1ccccn1,21%,23%,?,-14%,-1%,11
c1ccc(C[C@H]2CN=C(Nc3ccccc3)N2CCCC2CCCC2)cc1,?,?,?,16µM*,?,-4
CC(C)(C)C1C/C(=C/c2ccccn2)C(=O)/C(=C/c2ccccn2)C1 (stereo unspecified),0.65µM*,0.73µM*,?,0.52µM*,0.92µM*,-93*
N=C1/C(=C\c2ccc(OC(=O)c3ccccc3Cl)cc2)C(=O)N=C2SC(N3CCOCC3)=NN12,7%,-6%,12%,-18%,-2%,-11
